Measured values taken from the supplement of paper PMC13380429.

System: Vero E6 infected with SARS-CoV-2
Experiment: inhibition of SARS-CoV-2 cytopathic effect; higher = more antiviral protection, active = above 15
Settings: 48 h

Measured: inhibition of SARS-CoV-2 cytopathic effect

CC(/C=C1\SC(=S)N(CC(=O)O)C1=O)=C\c1ccccc1 [epalrestat]
inactive: 1 nM -1.25% | 8.33 nM -1.52% | 100 nM -1.17% | 833.33 nM 1.15% | 10000 nM -0.07%

C#C[C@]1(O)C=C[C@H]2[C@@H]3CCC4=CC(=O)CC[C@@H]4[C@H]3CC[C@@]21CC [gestodene]
inactive: 1 nM 0.01% | 8.33 nM 1.99% | 100 nM -0.48% | 833.33 nM -1.22% | 10000 nM 1.3%

CC1Nc2ccc(Cl)cc2S(=O)(=O)N1 (stereo not given)
inactive: 1 nM 0.09% | 8.33 nM 1.51% | 100 nM -2.37% | 833.33 nM 1.75% | 10000 nM 2.76%

CCCCCCCCCCCCCCCC(=O)OC[C@H](COP(=O)([O-])OCC[N+](C)(C)C)OC(=O)CCCCCCCCCCCCCCC [colfosceril-palmitate]
inactive: 1 nM -7.11% | 8.33 nM -7.33% | 100 nM -5.95% | 833.33 nM -6.54% | 10000 nM -9.82%

O=S(=O)(O)NC1CCCCC1 [cyclamic-acid]
inactive: 1 nM -3.13% | 8.33 nM 1.15% | 100 nM 1.07% | 833.33 nM 0.19% | 10000 nM -3.53%

O=C(O)c1ccccc1 [benzoic-acid]
inactive: 1 nM 0.45% | 8.33 nM -0.31% | 100 nM -1.57% | 833.33 nM -0.13% | 10000 nM -0.09%

Nc1ccncc1 [dalfampridine]
inactive: 1 nM 0.53% | 8.33 nM 0.41% | 100 nM 1.64% | 833.33 nM 2.49% | 10000 nM 1.18%

Fc1cc(-c2cccc3ncc(-c4cnn(C5CCNCC5)c4)nc23)cc(F)c1CN1CCOCC1
inactive: 1 nM 1.49% | 8.33 nM 2.64% | 100 nM -2.32% | 833.33 nM -1.44%
active: 10000 nM 63.3%

Cc1ccc2c(Br)cc(Br)c(OC(=O)c3ccccc3)c2n1 [broxaldine]
inactive: 1 nM 0.35% | 8.33 nM 0.53% | 100 nM 4.07% | 833.33 nM 5.01% | 10000 nM 11.5%

N[C@@H](C(=O)O)[C@@H](OCc1ccccc1)C(=O)O.N[C@H](C(=O)O)[C@H](OCc1ccccc1)C(=O)O
inactive: 1 nM -0.96% | 8.33 nM 0.96% | 100 nM -0.27% | 833.33 nM -0.54% | 10000 nM 1.19%

COC(=O)Nc1nc2cc([S+]([O-])c3ccccc3)ccc2[nH]1 (stereo not given) [oxfendazole]
inactive: 1 nM 3.62% | 8.33 nM 1.23% | 100 nM 6.94% | 833.33 nM 0.7% | 10000 nM -1.5%

CN(C)Cc1ccc(S(=O)(=O)n2ccc(/C=C/C(=O)NO)c2)cc1 [resminostat]
inactive: 1 nM 0.52% | 8.33 nM -2.34% | 100 nM -0.22% | 833.33 nM -9.24% | 10000 nM -24.5%

Cc1cc(O)c2c(c1)C(=O)c1cc(O)cc(O)c1C2=O [emodin]
inactive: 1 nM -1.74% | 8.33 nM 0.93% | 100 nM -1.79% | 833.33 nM 1.29% | 10000 nM 2.24%

C[N+]1(C)[C@@H]2C[C@@H](OC(=O)C(O)(c3cccs3)c3cccs3)C[C@H]1[C@@H]1O[C@@H]12 [tiotropium]
inactive: 1 nM 0.89% | 8.33 nM -2.54% | 100 nM -2.45% | 833.33 nM -5.08% | 10000 nM -3.35%

Cc1ccc(S(=O)(=O)NC(=O)NN2CCCCCC2)cc1 [tolazamide]
inactive: 1 nM 1.07% | 8.33 nM -0.36% | 100 nM 0.85% | 833.33 nM 1.43% | 10000 nM 2.51%

NC(=O)c1ccc[n+]([C@@H]2O[C@H](COP(=O)([O-])OP(=O)(O)OC[C@H]3O[C@@H](n4cnc5c(N)ncnc54)[C@H](O)[C@@H]3O)[C@@H](O)[C@H]2O)c1 [nadide]
inactive: 1 nM -2.68% | 8.33 nM -2.65% | 100 nM -0.81% | 833.33 nM -0.61% | 10000 nM -0.54%

CCCCCCCCCCCCCCCC(=O)C(F)(F)F
inactive: 1 nM -1.4% | 8.33 nM 0.3% | 100 nM -10.8% | 833.33 nM -13.2% | 10000 nM -0.25%

CN(C)c1cccc(Oc2cnc(Nc3cccc(O)c3)nc2)c1
inactive: 1 nM -2.69% | 8.33 nM 0.57% | 100 nM -1.76% | 833.33 nM 2.09% | 10000 nM -3.69%

CCC(C)(C)c1ccc(CC(C)CN2C[C@@H](C)O[C@@H](C)C2)cc1 (stereo not given in full) [amorolfine]
inactive: 1 nM 1.24% | 8.33 nM 0.11% | 100 nM 1.63% | 833.33 nM 3.07% | 10000 nM 1.19%

C[C@@H](CN1CCC(Cc2ccccc2)CC1)[C@@H](O)c1ccc(O)cc1
inactive: 1 nM -1.15% | 8.33 nM -0.92% | 100 nM -0.78% | 833.33 nM -2.61% | 10000 nM -5.49%

NC(=O)NO [hydroxyurea]
inactive: 1 nM 0.66% | 8.33 nM -0.23% | 100 nM 0.03% | 833.33 nM 0.46% | 10000 nM 1.29%

CC(C)[C@@H](C(=O)Nc1nccs1)c1ccc(Cl)cc1
inactive: 1 nM 0.5% | 8.33 nM 0.66% | 100 nM 1.05% | 833.33 nM 1.87% | 10000 nM 1.55%

CCN1C(=O)CNc2ncc(-c3ccc(-c4nc[nH]n4)nc3C)nc21
inactive: 1 nM 2.11% | 8.33 nM 2.76% | 100 nM 2.06% | 833.33 nM 2.77% | 10000 nM -4.67%

N#Cc1c(Oc2ccc(F)c(NC(=O)Cc3cccc(C(F)(F)F)c3)c2)ccc2nc(NC(=O)C3CC3)sc12
inactive: 1 nM 0.58% | 8.33 nM 2.74% | 100 nM 2.56% | 833.33 nM 0.34% | 10000 nM -7.91%

COc1ccc(CCNCc2ccc(OCc3ccc(Cl)nc3)c(OC)c2)cc1OC
inactive: 1 nM -1.43% | 8.33 nM 0.63% | 100 nM -0.05% | 833.33 nM -1.6% | 10000 nM -2.68%

CC(=O)/N=c1/sc(S(N)(=O)=O)nn1C [methazolamide]
inactive: 1 nM 2.05% | 8.33 nM 1.62% | 100 nM -1.26% | 833.33 nM -0.76% | 10000 nM 1.82%

CC(O)(P(=O)(O)O)P(=O)(O)O [etidronic-acid]
inactive: 1 nM 0.67% | 8.33 nM -1.84% | 100 nM -1.2% | 833.33 nM 0.77% | 10000 nM 0.13%

Cc1ccnc(NS(=O)(=O)c2ccc(N)cc2)n1 [sulfamerazine]
inactive: 1 nM 2.3% | 8.33 nM 2.7% | 100 nM -1.58% | 833.33 nM -0.16% | 10000 nM -0.59%

O=C(C1CCCCC1)N1CC(=O)N2CCc3ccccc3C2C1 (stereo not given) [praziquantel]
inactive: 1 nM -1.8% | 8.33 nM 0.08% | 100 nM 1.39% | 833.33 nM 2.67% | 10000 nM 0.6%

COC(=O)C1=C(C)NC(C)=C(C(=O)OCCN2CCN(C(c3ccccc3)c3ccccc3)CC2)C1c1cccc([N+](=O)[O-])c1 (stereo not given) [manidipine]
inactive: 1 nM 1.55% | 8.33 nM 1.19% | 100 nM -0.02% | 833.33 nM 1.16% | 10000 nM -7.15%

COc1cc2c(N3CCN(C(=O)Nc4ccc(OC(C)C)cc4)CC3)ncnc2cc1OCCCN1CCCCC1 [tandutinib]
inactive: 1 nM -3.74% | 8.33 nM -4.22% | 100 nM -2.54% | 833.33 nM 0.88% | 10000 nM 0.92%

Nc1ccncc1N [amifampridine]
inactive: 1 nM -1.81% | 8.33 nM -1.46% | 100 nM -2.67% | 833.33 nM -3.34% | 10000 nM -5.61%

Cc1cnc(Nc2ccc(OCCN3CCCC3)cc2)nc1Nc1cccc(S(=O)(=O)NC(C)(C)C)c1 [fedratinib]
inactive: 1 nM -3.17% | 8.33 nM 1.42% | 100 nM -0.42% | 833.33 nM -3.59% | 10000 nM -18.4%

COc1cc2c(cc1OC(C)C)[C@H](c1ccc(Cl)cc1)N(c1ccc(N(C)C[C@H]3CC[C@H](N4CCN(C)C(=O)C4)CC3)cc1)C(=O)C2
inactive: 1 nM -0.21% | 8.33 nM 1.25% | 100 nM 2.45% | 833.33 nM 2.4% | 10000 nM 2.39%

O=C(CCc1ccncc1)NNC(=O)N1Cc2ccccc2Oc2ccc(Cl)cc21
inactive: 1 nM 1.3% | 8.33 nM 1.11% | 100 nM 1.69% | 833.33 nM -0.24% | 10000 nM 5.24%

CNS(=O)(=O)CCc1ccc2[nH]cc(C3CCN(C)CC3)c2c1 [naratriptan]
inactive: 1 nM -2.05% | 8.33 nM 0.47% | 100 nM 2.08% | 833.33 nM -3.05% | 10000 nM -1.76%

CN1[C@@H]2CC[C@H]1C[C@@H](OC(=O)C(CO)c1ccccc1)C2 (stereo not given in full)
inactive: 1 nM -2.22% | 8.33 nM -2.93% | 100 nM 1.96% | 833.33 nM 0.7% | 10000 nM 0.64%

Cl/C(=C\n1cncn1)c1ccc(Cl)cc1Cl [loreclezole]
inactive: 1 nM 0.42% | 8.33 nM -1.72% | 100 nM -2.63% | 833.33 nM -0.72% | 10000 nM -1.41%

N#Cc1cccc(-c2c[nH]c3ncnc(N4CCOCC4)c23)c1
inactive: 1 nM -1.16% | 8.33 nM -0.52% | 100 nM -2.71% | 833.33 nM -0.07% | 10000 nM -2.14%

COc1cc2nccc(Oc3ccc(NC(=O)C4(C(=O)Nc5ccc(F)cc5)CC4)cc3)c2cc1OC [cabozantinib]
inactive: 1 nM 1.77% | 8.33 nM 1.83% | 100 nM -0.89% | 833.33 nM -1.04% | 10000 nM -14.2%
